Screening results deposited in PubChem by several laboratories.
TIM10 inh = growth inhibitors of TIM10 yeast strain | S. cerevisiae TIM10 strain growth, BacTiter-Glo luminescence, 24 h | inhibition, % at 10 µM | hit rate 1.4% among 330,000;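 active means inhibition of 40% or more at the single tested concentration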;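 further: wild-type TIM10 isogenic control strain grown at permissive 25 °C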
SKKanGAS inh = inhibitors of SKKanGAS S. pyogenes growth in kanamycin (SK-promoter or general growth effect). BacTiter-Glo, 6 h. inhibition, % at 7.5 µM. hit rate 1.3% among 300,000. AID 1662;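 active means mean replicate score, as percent of positive control median, at least 50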;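 further: strain carries kanamycin resistance gene driven by streptokinase promoter and grows in 40 µg/ml kanamycin; loss of luminescence reflects streptokinase promoter inhibition or plain growth inhibition; 0% = median of DMSO wells and 100% = positive control at its reference dose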
tim10-1 inh = inhibits growth of tim10-1 mutant yeast; S. cerevisiae tim10-1 ts strain growth, BacTiter-Glo, 24 h; inhibition, % at 20 µM; hit rate 2.2% among 330,000;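 active means inhibition of at least 40%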;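 further: mutant grown at 25 °C; 0% = DMSO wells with yeast and 100% = wells holding no yeast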
ATG4B inhibitor = blocks human ATG4B protease cleavage of LC3 substrate. Q9Y4P1. ATG4B cleavage of LC3-PLA2, NBD-HPC fluorescence, 1 h. inhibition, % at 8.33 µM. hit rate 0.51% among 340,000. AID 504462; in the data active means inhibition above about 40%
Target sequence (Q9Y4P1 whole entry, looked up): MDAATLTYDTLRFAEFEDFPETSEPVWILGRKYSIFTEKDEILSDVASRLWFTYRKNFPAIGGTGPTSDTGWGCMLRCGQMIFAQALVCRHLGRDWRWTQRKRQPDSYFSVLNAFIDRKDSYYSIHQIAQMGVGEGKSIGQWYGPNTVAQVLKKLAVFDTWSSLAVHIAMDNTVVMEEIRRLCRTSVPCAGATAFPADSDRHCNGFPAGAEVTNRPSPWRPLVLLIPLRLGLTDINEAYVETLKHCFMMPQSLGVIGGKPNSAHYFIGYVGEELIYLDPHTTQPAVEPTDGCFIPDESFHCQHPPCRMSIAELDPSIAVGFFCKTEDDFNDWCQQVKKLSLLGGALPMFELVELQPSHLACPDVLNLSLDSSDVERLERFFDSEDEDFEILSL
PfHsp90 set2 = reduces growth (ATP signal) of yeast expressing P. falciparum Hsp90. inhibition, % at 9.4 µM. S. cerevisiae expressing PfHsp90, BacTiter-Glo ATP, 48 h; yeast lacking PDR1 and PDR3 efflux regulators. AID 504621. hit rate 0.32% among 310,000;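 active means every replicate shows inhibition above about 80%, whatever the replicate mean, limit read from the data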;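 further: 0% = DMSO neutral controls and 100% = 20 µM radicicol positive controls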
tim23-1 inh = growth inhibitors of tim23-1 mutant yeast. inhibition, % at 20 µM. hit rate 1.3% among 330,000. S. cerevisiae tim23-1 growth, BacTiter-Glo luminescence, 24 h;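 active means growth inhibition of the mutant yeast at or above 50%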;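 further: temperature-sensitive mutant grown at 25 °C; plate controls were DMSO-treated mutant yeast for no effect and medium wells lacking yeast for full effect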
tim10-1 confirm = tim10-1 yeast growth inhibition, confirmed; shares compounds with tim10-1 inh; S. cerevisiae tim10-1 ts strain growth, BacTiter-Glo, 24 h; inhibition, % at 20 µM; hit rate 56% among 7,400; AID 463213;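 active means inhibition of yeast growth at or above a set limit in either of two repeat tests at 20 µM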;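 further: tim10-1 mutant grown at permissive 25 °C to find synthetic lethal compounds; 0% = DMSO yeast wells and 100% = medium wells without yeast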
Active calls of the source: *; x = no result shown. Rows were chosen to be rich in hits. Some 4.7% of all compounds tested hit in one or more screens of this group.

SMILES	TIM10 inh	SKKanGAS inh	tim10-1 inh	ATG4B inhibitor	PfHsp90 set2	tim23-1 inh	tim10-1 confirm
COCc1c(C(=O)N2CCN(Cc3c(F)cccc3Cl)CC2)oc2ccccc12	30	0	8	21	-54	26	x
COc1ccc(C(=O)NN2C(=O)C3C4C=CC(O4)C3C2=O)cc1 (stereo not given)	6	-1	1	3	11	4	x
CCN(CC)C(=O)c1cc2c(=O)c3cc(Cl)ccc3oc2nc1C	16	-1	16	-15	10	-1	x
COc1ccccc1N1CCN(Cc2nc3ccsc3c(=O)[nH]2)CC1	-2	-1	14	-9	1	18	x
O=C(c1ccc(S(=O)(=O)NCc2ccco2)cc1)N1CCN(Cc2ccccc2F)CC1	10	x	4	-8	-32	8	x
C=C(C)COc1ccc(-c2[nH]ncc2Oc2ccccc2OC)c(O)c1	28	29	55*	12	9	43	39*
CC1=CC(C)(C)Nc2ccc(OC(=O)c3cccnc3)cc21	13	7	40*	0	11	33	25
Cc1ccc(C(=O)Oc2cc(C)[nH]c(=O)c2[N+](=O)[O-])cc1	-1	-6	8	6	11	4	x
CCCc1cc(C(=O)NNC(=S)NCC)c2ccccc2n1	5	1	26	7	6	5	x
Cc1noc(C)c1CSCC(=O)Nc1nc(-c2ccc(F)c(F)c2)cs1	36	-6	40*	9	-6	25	29
CC(C)(C)C(=O)N1CCN(c2nc3ccccc3s2)CC1	2	-8	47*	-4	-1	25	-9
CC(=O)NC(=S)Nc1ccccc1N1CCCCC1	26	-4	43*	2	-22	25	18
Cn1nc(C(C)(C)C)c([N+](=O)[O-])c1C(=O)N1CCCCCC1	5	-1	5	-8	13	15	x
CCN(CC)C(=O)N1CCc2ccccc2C1CN1C(=O)c2ccccc2C1=O (stereo not given)	28	-4	48*	-5	12	42	22
CCOc1ccccc1N(CC(=O)NCCSc1ccccn1)S(=O)(=O)c1ccc(C)cc1	26	1	19	-5	-20	25	x
COc1ccc(NC(=O)CSc2nnc(-c3ccco3)c(-c3ccco3)n2)cc1OC	-3	1	7	-1	12	4	x
O=C(O)CSc1nc2sc3c(c2c(=O)n1-c1ccccc1)CCC3	-22	0	0	5	-14	-12	x
Cc1nc(Nc2nc(-c3ccccc3)cc(=O)[nH]2)nc2ccccc12	30	82*	43*	2	-4	10	8
Cn1c2ccccc2c2ncn(CCC3=CCCCC3)c(=O)c21	30	7	23	0	7	36	x
COc1cc(C(=O)NC(=S)Nc2ccc(Cc3ccncc3)cc2)cc(OC)c1OC	14	51*	47*	-9	-5	40	35*
CCOC(=O)c1ccc(NC(=O)c2nc(S(=O)(=O)Cc3ccccc3)ncc2Cl)cc1	0	82*	55*	-9	9	31	21
O=C(Nc1ncc2c(n1)CC(c1cccc(Cl)c1)CC2=O)c1ccco1 (stereo not given)	4	-6	41*	3	-5	31	32*
Cc1cccc(NC(=O)c2oc(=O)c3ccccc3c2-c2ccccc2)c1C	11	4	9	6	10	0	x
Cc1cccc(NC2=C(NCCO)C(=O)c3ccccc3C2=O)c1	5	14	42*	-1	-36	34	32*
CNc1ccc(Cl)cc1C(N)=O	-15	1	-12	-1	13	-4	x
COc1ccccc1CN1C[C@@H]2C[C@@H](c3ccccc3OC)N3CCC[C@@]23C1=O	-2	-3	17	2	0	2	x
CCN(C(=O)CSc1ncccc1C(=O)OC(C)C)c1cccc(C)c1	15	8	42*	15	x	42	21
COC(=O)COc1ccc(S(=O)(=O)N2CCN(c3ccccc3F)CC2)cc1C	8	-6	41*	13	-18	24	31*
CCN(CC)S(=O)(=O)c1ccc(N/N=C/c2ccc(O)cc2)nc1	25	-4	42*	12	-44	20	34*
